Test [1] is described as follows: resazurin metabolic signal in HepG2 cells – cell-based, resazurin fluorescence, 24 h, PK04 Diversity Set, profiling panel (AID 1172). Also: test concentration not given here. The following applies: HepG2 viability, higher = more signal. On the technique in general: The colour change of resazurin is a common sign of viable cells or microbes.
A short description of test [2]: budding yeast growth changes without added modifier – OD600, strain BY4716, 24 h, basal condition, primary screen (AID 1173). The settings on record: S. cerevisiae BY4716 growth, OD600, 24 h; higher = more signal, called active from +8 up or from −8 down.
Test [3] is described as follows: viability profiling in MM1S myeloma cells – cell-based, resazurin fluorescence, basal, 24 h, PK04 Diversity Set, profiling panel (AID 1174).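 Also: MM1S multiple myeloma cell line; test concentration not given here.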 The following applies: higher = more signal, called active from +8 up or from −8 down.
Test [4] deals with Dihydroorotate dehydrogenase (quinone), mitochondrial (Plasmodium falciparum (isolate 3D7)) (UniProt Q08210). As to the kind of experiment: inhibition of P. falciparum DHODH – biochemical, C-terminal His tag, absorbance 600 nm, primary screen (AID 1175).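 Also: recombinant parasite enzyme with a five histidine tag at its C terminus; test concentration not given here.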 The following applies: PfDHODH enzyme, DCIP absorbance 600 nm; higher = more signal, called active from +8 up or from −8 down.

Test [5] can be described thus: inhibition of PAO1 biofilm formation – strain PAO1, LB-PBS medium, absorbance 600 nm, primary screen (AID 1176). Also: test concentration not given here. The settings on record: P. aeruginosa PAO1 growth/biofilm, A600, 12 h; higher = more signal.
Test [6] is described as follows: growth modulation of vineyard yeast isolate – strain RM11-1a, OD600, basal, 24 h, primary screen (AID 1177).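 Also: cultures grown under basal conditions with no added stressor; test concentration not given here.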 The following applies: S. cerevisiae RM11-1a growth, OD600, 24 h; higher = more signal, called active from +8 up or from −8 down.
A short description of test [7]: growth of efflux-deficient E. coli DRC39 – strain DRC39, OD650, 24 h, E. coli filamentation inducers, primary screen (AID 1178).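 Also: growth measured as culture turbidity by optical density at 650 nm; test concentration not given here.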 The following applies: E. coli DRC39 acrAB, higher = more signal, called active from +8 up or from −8 down.
Test [8] in a line: growth of efflux-deficient E. coli DRC39 – strain DRC39, OD650, 48 h, E. coli filamentation inducers, primary screen (AID 1179).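 Also: screen aims at cell division blockers that make cells filament.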 The settings on record: E. coli DRC39 delta-acrAB growth, higher = more signal, called active from +8 up or from −8 down.
Test [9] is described as follows: viability profiling in RPMI8226 myeloma cells – cell-based, resazurin fluorescence, basal, 24 h, PK04 Diversity Set, profiling panel (AID 1180).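 Also: RPMI8826 multiple myeloma cell line at 5000 cells per well; test concentration not given here.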 The following applies: higher = more signal.
The target in test [10] is E3 ubiquitin-protein ligase XIAP (Homo sapiens) (UniProt P98170). As to the kind of experiment: small molecules binding XIAP protein – biophysical, small-molecule microarray, fluorescence 635 nm, primary screen (AID 1181).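 Also: score merges 667 nm emission and signal to noise over triplicate slides.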 The following applies: higher = more signal.

Activity calls are given as the source filed them. Unless noted, no rule for the calls is given here.

Chain of Dihydroorotate dehydrogenase (quinone), mitochondrial (Plasmodium falciparum (isolate 3D7)) (Q08210 whole entry, looked up): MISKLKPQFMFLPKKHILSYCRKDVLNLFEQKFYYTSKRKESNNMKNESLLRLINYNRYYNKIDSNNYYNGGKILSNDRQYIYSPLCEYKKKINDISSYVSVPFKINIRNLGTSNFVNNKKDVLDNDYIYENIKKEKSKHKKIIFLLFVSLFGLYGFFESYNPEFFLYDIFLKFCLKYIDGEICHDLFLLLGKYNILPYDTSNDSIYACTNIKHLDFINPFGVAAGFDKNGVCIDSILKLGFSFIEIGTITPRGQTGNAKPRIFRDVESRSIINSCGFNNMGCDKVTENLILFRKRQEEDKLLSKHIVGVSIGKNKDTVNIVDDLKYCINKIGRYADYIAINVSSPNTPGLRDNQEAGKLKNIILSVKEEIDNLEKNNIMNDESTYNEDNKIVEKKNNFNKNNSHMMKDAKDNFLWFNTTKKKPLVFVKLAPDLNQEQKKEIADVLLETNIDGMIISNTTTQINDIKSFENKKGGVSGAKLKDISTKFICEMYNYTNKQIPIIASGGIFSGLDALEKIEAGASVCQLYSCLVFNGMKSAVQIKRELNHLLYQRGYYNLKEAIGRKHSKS
Chain of E3 ubiquitin-protein ligase XIAP (Homo sapiens) (P98170 whole entry, looked up): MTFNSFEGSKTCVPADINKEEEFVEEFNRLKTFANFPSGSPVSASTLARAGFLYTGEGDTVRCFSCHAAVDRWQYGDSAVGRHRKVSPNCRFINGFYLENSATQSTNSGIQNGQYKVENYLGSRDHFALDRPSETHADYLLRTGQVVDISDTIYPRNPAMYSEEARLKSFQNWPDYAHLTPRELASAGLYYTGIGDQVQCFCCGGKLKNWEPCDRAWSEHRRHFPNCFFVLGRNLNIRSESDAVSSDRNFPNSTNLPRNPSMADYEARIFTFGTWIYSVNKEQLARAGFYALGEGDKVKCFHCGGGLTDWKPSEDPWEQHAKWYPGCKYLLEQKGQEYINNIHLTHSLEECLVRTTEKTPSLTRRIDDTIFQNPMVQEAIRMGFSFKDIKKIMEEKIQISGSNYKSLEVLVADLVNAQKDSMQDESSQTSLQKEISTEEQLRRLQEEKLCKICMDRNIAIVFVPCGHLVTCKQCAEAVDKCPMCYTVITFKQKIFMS

As for `O=C1C2C=CC(C(O)c3ccccn3)N(Nc3ccccc3)C2C(=O)N1c1ccccc1` (stereo not given), the z-score in [1] was 0.458; in test [2], -1.07 (inactive); in test [3], -0.702 (inactive); in [5], 0.35 (inactive); in [6], 0.565 (inactive); in test [7], -0.562 (inactive). The z-score in [8] is -0.225 (inactive); in test [9], 0.16. Moreover, the values for the composite z-score in test [4] and in [10] were 1.06 (inactive) and 0.109, respectively.

As for `O=C1O[C@H](c2ccccc2)[C@H](c2ccccc2)N2[C@H]1[C@@H](C(=O)N1CCCCCCC1)[C@]1(C(=O)Nc3ccccc31)[C@H]2c1ccc(O)cc1`, the z-score in [1] was -0.642; in [2], -0.147 (inactive); in test [3] it was -2.64 (inactive); in test [5] it was 0.995 (inactive); in [6], 0.767 (inactive); in test [7], -0.328 (inactive). Besides, the values for the z-score in test [8] and in test [9] were -0.128 (inactive) and -2.73, respectively. In addition, the composite z-score in [4] was 0.64 (inactive); in test [10] it was 2.57.

`C=CC[C@]1(C(=O)N2CCOCC2)N=C(c2ccc(OCCCO)cc2)O[C@H]1c1ccccc1CN=[N+]=[N-]`: the z-score in test [1] was -0.744; in test [2], -0.33 (inactive); in test [3] it was -0.574 (inactive); in test [5] it was -0.497 (inactive); in [6], 0.301 (inactive); in test [7], -0.186 (inactive). The z-score in test [8] is 0.0726 (inactive); in [9] it was -1.03. The composite z-score is 0.155 (inactive) in test [4] and 0.208 in test [10].

For `COCCOC(=O)N1C(=O)[C@@]2(c3cc(C#CCC(C(=O)OC)C(=O)OC)ccc31)[C@H](C(=O)N1CCCCCCC1)[C@H]1C(=O)O[C@H](c3ccccc3)[C@H](c3ccccc3)N1[C@@H]2c1ccc(O)cc1`, the z-score in test [1] is -0.124; in test [2] it was -0.0861 (inactive); in [3], 1.09 (inactive); in [5], 0.1 (inactive); in test [6] it was 0.451 (inactive); in test [7], -0.543 (inactive). Further, the z-score in test [8] was -0.86 (inactive); in test [9], 0.646. Moreover, the composite z-score in [4] was 1.49 (inactive); in test [10], 0.312.

On to `COc1ccc(C#Cc2ccc3c(c2)[C@]2(C(=O)N3)[C@H](c3ccc(OCCO)cc3)N3[C@H](c4ccccc4)[C@H](c4ccccc4)OC(=O)[C@H]3[C@@H]2C(=O)N2CCN(c3ncccn3)CC2)cc1`, for which the z-score in test [1] is 1.45; in test [2], 1.56 (inactive); in test [3] it was 1.48 (inactive); in [5], 1.66 (inactive); in [6], 1.92 (inactive); in test [7], 0.101 (inactive). Moreover, the results for the z-score in test [8] and in test [9] were -0.344 (inactive) and 1.61, respectively. The composite z-score was -1.7 (inactive) in test [4] and 0.16 in test [10].

For the compound `C[N+](C)(C)CCCCCCNC(=O)[C@H]1C[C@H]2C(=O)N3CCC[C@H]3C(=O)N2[C@H]1c1cccc(OCCO)c1`, the z-score in test [1] is 0.473; in test [2] it was -0.187 (inactive); in test [3], -0.41 (inactive); in test [5], -0.13 (inactive); in [6] it was -0.637 (inactive); in test [7], 0.12 (inactive). The z-score in test [8] is -0.271 (inactive); in [9], -0.767. The figures for the composite z-score in test [4] and in test [10] were -0.788 (inactive) and 0.135, respectively.

With `COC(=O)[C@@]1(Cc2ccc(OC)cc2)[C@H]2c3cc(C(=O)N4CCCC4)n(Cc4ccc(C)o4)c3C[C@H]2CN1C(=O)c1ccccc1`, the z-score was -6.47 in test [1]; -8.36 (active) in [2]; -9.97 (active) in test [3]; 0.411 (inactive) in test [5]; -1.57 (inactive) in [6]; 0.0254 (inactive) in test [7]. Moreover, the values for the z-score in test [8] and in test [9] were -0.726 (inactive) and -7.27, respectively. In addition, the composite z-score in test [4] was -1.53 (inactive); in test [10] it was 0.402.

As to `C=C(CCCC)/C(=C/C[C@H](OC(=O)c1ccncc1)c1ccc(CO)o1)c1cc(C(=O)OC)ccc1OC`, the z-score was -0.673 in test [1]; -0.756 (inactive) in [2]; -2.13 (inactive) in test [3]; 0.898 (inactive) in [5]; -0.145 (inactive) in test [6]; -0.861 (inactive) in [7]. The z-score in test [8] was -0.528 (inactive); in test [9], -0.963. The composite z-score in test [4] was -3.99 (inactive); in test [10] it was 0.0537.

Turning to `COc1ccc(C#Cc2ccc3c(c2)[C@]2(C(=O)N3)[C@H](C(=O)O)[C@H]3C(=O)O[C@H](c4ccccc4)[C@H](c4ccccc4)N3[C@@H]2c2ccc(OCCO)cc2)cc1`, the z-score in test [1] was -0.182; in [2], 0.773 (inactive); in [3] it was 0.586 (inactive); in [5], 3.6 (inactive); in [6], 2.51 (inactive); in test [7] it was 0.851 (inactive). In addition, the z-score in test [8] was 0.377 (inactive); in test [9], 0.431. The composite z-score in [4] is -15.6 (active); in test [10], 0.0811.

Regarding `COC(=O)[C@@]1(Cc2ccc(F)cc2)[C@H]2c3cc(C(=O)N(C)C)n(CCSCCO)c3C[C@H]2CN1C(=O)c1ccccc1`, the z-score in test [1] was -0.234; in test [2], -0.0857 (inactive); in [3] it was -0.42 (inactive); in test [5], 0.399 (inactive); in test [6], 0.0891 (inactive); in test [7] it was -0.514 (inactive). Besides, the z-score in test [8] is -0.32 (inactive); in test [9], -0.107. In addition, the composite z-score in test [4] is -0.467 (inactive); in [10], -0.234.

With `CN(C)CCCNC(=O)[C@@]1(Cc2ccccc2I)c2ccccc2C(=O)N(Cc2ccccc2Cl)[C@H]1c1ccc(CO)cc1`, the z-score in test [1] is -6.48; in test [2] it was -7.72 (inactive); in test [3], -8.82 (active); in test [5], -0.233 (inactive); in test [6], -0.0889 (inactive); in [7], -0.268 (inactive). Also, the z-score in test [8] is -1.26 (inactive); in test [9], -6.59. Moreover, the composite z-score in test [4] was -0.205 (inactive); in test [10] it was 0.166.

As for `O=C(O)[C@@]1(Cc2ccccc2)COC(c2ccc(OCCCO)cc2)=N1`, the z-score in test [1] was 0.0838; in test [2], 1.02 (inactive); in [3], 0.296 (inactive); in [5] it was 0.274 (inactive); in test [6] it was 1.4 (inactive); in test [7] it was 1.58 (inactive). Further, the z-score in [8] is 0.466 (inactive); in [9], 0.318. Besides, the composite z-score in [4] is 1.75 (inactive); in test [10], 0.33.

The record behind these values is PubChem BioAssay.
